Laboratory results: PubChem BioAssay AID1159580 (chemical genetic matrix, 2015)
“And” between values parts separate entries of the source, which are not always exact repeats. Identical values can stand only once. In all, about 5,500 compounds went through this assay and about 2,000 (36%) were called active. Not shown: some 18% with an inconclusive outcome. No stated cut-off is given here; in the data, active means normalized growth mostly below about 0.91 (no sharp cut-off); inconclusive means no clear call, values can overlap the other calls; inactive means mostly above about 0.92. The list shows a part of the results.

Assay: chemical genetic growth profiling, strain panel (AID 1159580);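 further: tested at 20 µM; growth read once vehicle control cultures reached saturation at 30 °C; 1 = growth at the plate median or of vehicle wells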
Details: S. cerevisiae deletion strains, growth OD

Measured: normalized growth

CC(C)(Sc1cc(C(C)(C)C)c(O)c(C(C)(C)C)c1)Sc1cc(C(C)(C)C)c(O)c(C(C)(C)C)c1
inactive: locus YAL013W, strain DEP1, stronger effect = lower value 1.02 | locus YAL021C, strain ccr4, stronger effect = lower value 1.03 | locus YAL026C, strain drs2, stronger effect = lower value 1.01 | locus YAL030W, strain snc1, stronger effect = lower value 1 | locus YBL061C, strain skt5, stronger effect = lower value 0.993 | locus YBR009C, strain hhf1, stronger effect = lower value 1.02 | locus YBR021W, strain FUR4, stronger effect = lower value 1.01 | locus YBR023C, strain chs3, stronger effect = lower value 0.998 | locus YBR171W, strain sec66, stronger effect = lower value 1 | locus YBR229C, strain ROT2, stronger effect = lower value 1.01 | locus YBR231C, strain swc5, stronger effect = lower value 0.998 | locus YBR279W, strain paf1, stronger effect = lower value 0.993 | locus YCL011C, strain gbp2, stronger effect = lower value 1.02 | locus YCL016C, strain dcc1, stronger effect = lower value 1 | locus YCL029C, strain bik1, stronger effect = lower value 1.04 | locus YCL069W, strain vba3, stronger effect = lower value 1.01 | locus YCR088W, strain abp1, stronger effect = lower value 1 | locus YDL005C, strain med2, stronger effect = lower value 1.02 | locus YDL035C, strain GPR1, stronger effect = lower value 1.02 | locus YDL040C, strain nat1, stronger effect = lower value 0.991 | locus YDL074C, strain BRE1, stronger effect = lower value 1.03 | locus YDL101C, strain DUN1, stronger effect = lower value 1.02 | locus YDL134C, strain PPH21, stronger effect = lower value 1 | locus YDL185W, strain tfp1, stronger effect = lower value 1.02 | locus YDL192W, strain arf1, stronger effect = lower value 1.03 | locus YDR001C, strain nth1, stronger effect = lower value 1.02 | locus YDR069C, strain doa4, stronger effect = lower value 0.999 | locus YDR101C, strain arx1, stronger effect = lower value 1.02 | locus YDR137W, strain rgp1, stronger effect = lower value 0.99 | locus YDR150W, strain NUM1, stronger effect = lower value 1.01 | locus YDR159W, strain sac3, stronger effect = lower value 0.989 | locus YDR162C, strain NBP2, stronger effect = lower value 1.01 | locus YDR195W, strain ref2 1.06 | locus YDR297W, strain sur2, stronger effect = lower value 0.99 | locus YDR318W, strain mcm21, stronger effect = lower value 1.04 | locus YDR334W, strain swr1, stronger effect = lower value 1.02 | locus YDR335W, strain msn5, stronger effect = lower value 1.01 | locus YDR388W, stronger effect = lower value 1.02 | locus YDR392W, strain spt3, stronger effect = lower value 1.03 | locus YDR502C, strain sam2, stronger effect = lower value 1.02 | locus YEL003W, strain gim4, stronger effect = lower value 1.02 | locus YEL037C, strain rad23, stronger effect = lower value 1.01 | locus YEL061C, strain CIN8 (second series), stronger effect = lower value 1.01 | locus YEL061C, strain CIN8, stronger effect = lower value 1.01 | locus YER015W, strain faa2, stronger effect = lower value 1.01 | locus YER016W, strain bim1, stronger effect = lower value 1.01 | locus YER110C, stronger effect = lower value 1.02 | locus YER111C, strain swi4, stronger effect = lower value 1.01 | locus YER155C, strain BEM2 (second series), stronger effect = lower value 0.985 | locus YER155C, strain BEM2, stronger effect = lower value 1.01 | locus YER167W, strain BCK2, stronger effect = lower value 1.03 | locus YFR010W, strain ubp6, stronger effect = lower value 1.04 | locus YGL078C, strain dbp3, stronger effect = lower value 1.03 | locus YGL167C, strain pmr1, stronger effect = lower value 0.998 | locus YGL173C, strain kem1, stronger effect = lower value 0.986 | locus YGL227W, strain vid30, stronger effect = lower value 1.02 | locus YGL240W, strain doc1, stronger effect = lower value 0.958 | locus YGL248W, strain PDE1, stronger effect = lower value 1.01 | locus YGL253W, strain hxk2, stronger effect = lower value 1.02 | locus YGR078C, strain PAC10, stronger effect = lower value 1.02 | locus YGR135W, strain pre9, stronger effect = lower value 1.04 | locus YGR229C, strain SMI1, stronger effect = lower value 1.02 | locus YGR252W, strain gcn5, stronger effect = lower value 1.06 | locus YHR013C, strain ard1, stronger effect = lower value 1 | locus YHR027C, strain rpn1, stronger effect = lower value 1 | locus YHR030C, strain SLT2, stronger effect = lower value 1.02 and 0.989 | locus YHR079C, strain IRE1 (second series), stronger effect = lower value 1.02 | locus YHR079C, strain IRE1, stronger effect = lower value 1 | locus YHR094C, strain hxt1, stronger effect = lower value 1.02 | locus YHR129C, strain ARP1, stronger effect = lower value 1.01 | locus YHR142W, strain chs7, stronger effect = lower value 1.04 | locus YHR200W, strain rpn10, stronger effect = lower value 1.01 | locus YIL066C, strain RNR3, stronger effect = lower value 1.01 | locus YIL073C, strain SPO22, stronger effect = lower value 1.05 | locus YIL125W, strain kgd1, stronger effect = lower value 1.02 | locus YIR030C, strain dcg1, stronger effect = lower value 1.02 | locus YJL092W, strain hpr5, stronger effect = lower value 1.01 | locus YJL095W, strain BCK1 (second series), stronger effect = lower value 1 | locus YJL095W, strain BCK1, stronger effect = lower value 1.05 and 0.992 | locus YJL115W, strain asf1, stronger effect = lower value 0.993 | locus YJL129C, strain trk1, stronger effect = lower value 1.02 | locus YJL134W, strain LCB3, stronger effect = lower value 1.01 | locus YJL154C, strain vps35, stronger effect = lower value 1.01 | locus YJL164C, strain tpk1, stronger effect = lower value 1.01 | locus YJL166W, strain qcr8, stronger effect = lower value 1.01 | locus YJL168C, strain set2, stronger effect = lower value 1.02 | locus YJL187C, strain SWE1 (second series), stronger effect = lower value 1.02 | locus YJL187C, strain SWE1, stronger effect = lower value 1 | locus YJR043C, strain POL32, stronger effect = lower value 1.03 | locus YJR066W, strain TOR1, stronger effect = lower value 0.9
active: locus YGL086W, strain mad1, stronger effect = lower value 1.35 [resistant]
